Bioassay records: PubChem, several laboratories
Hits are enriched below; roughly 1.5% of the tested compounds scored in any of these assays.
Myeloid diff MLP: compounds promoting myeloid differentiation; ER-HoxA9 myeloid progenitors, lysozyme-GFP differentiation, flow cytometry; calls only at 10 µM; actives 1% (n = 360,000); AID 624256;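 active means normalized GFP-positive differentiation at or above the plate's own cutoff, the solvent-only control mean plus 3 SD; inconclusive means no clear call, values can overlap the other calls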;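 further: cells exposed to compound for four days before flow analysis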
TLR9-MyD88 block: TLR9-MyD88 interaction inhibition | inhibition, % at 4.98 µM | actives 0.21% (n = 340,000) | AID 504734 | CHO BLA complementation TLR9-MyD88, CCF4 FRET ratio;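 active means inhibition above the mean over all tested compounds plus 3 SD, cut at about 21% in these data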;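 further: 0% = DMSO only wells and 100% = clavulanate BLA inhibitor control wells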
NOD2 RIPK2 PPI: blocks binding of human NOD2 to RIPK2; O43353; CHO BLA complementation NOD2-RIPK2, CCF4 ratio; inhibition, % at 4.98 µM; actives 0.38% (n = 360,000); AID 624267; in the data active means inhibition above about 21%;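 further: 0% = vehicle only and 100% = reference blocker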
Target sequence (O43353 whole entry, looked up): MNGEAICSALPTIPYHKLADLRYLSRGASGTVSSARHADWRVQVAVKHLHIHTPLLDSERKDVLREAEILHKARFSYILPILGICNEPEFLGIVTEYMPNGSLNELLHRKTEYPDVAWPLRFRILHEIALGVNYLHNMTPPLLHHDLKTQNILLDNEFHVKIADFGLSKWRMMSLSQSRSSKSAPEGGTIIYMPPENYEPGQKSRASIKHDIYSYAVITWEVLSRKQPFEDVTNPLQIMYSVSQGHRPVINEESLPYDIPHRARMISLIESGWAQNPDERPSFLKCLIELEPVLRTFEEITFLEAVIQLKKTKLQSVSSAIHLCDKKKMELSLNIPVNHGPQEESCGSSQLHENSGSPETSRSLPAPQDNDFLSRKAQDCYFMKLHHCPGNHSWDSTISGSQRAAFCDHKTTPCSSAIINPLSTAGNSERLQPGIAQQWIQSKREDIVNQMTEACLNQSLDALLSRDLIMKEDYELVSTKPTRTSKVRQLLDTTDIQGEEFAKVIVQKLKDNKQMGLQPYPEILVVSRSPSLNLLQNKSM
TLR4 MyD88 comp: TLR4-MyD88 interaction inhibition in cells. O00206+Q99836. inhibition, % at 8.4 µM. actives 0.18% (n = 200,000). HeLa CL3-4 TLR4/MyD88 BLA complementation, FRET ratio; in the data active means inhibition above about 25%;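 further: 0% = vehicle and 100% = reference inhibitor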
Myeloid diff CP1: promotes myeloid progenitor differentiation; shares compounds with Myeloid diff MLP; ER-HoxA9 myeloid progenitors, GFP/Mac1 double-positive flow; calls only; actives 2% (n = 2,300);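 active means share of green or green-and-red cells above 9 and 9% in run 1 or 4 and 3% in run 2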
GFP autofluor: compound fluorescence in myeloid differentiation counter-screen. shares compounds with Myeloid diff MLP. ER-HoxA9 myeloid progenitors, no estrogen, GFP autofluorescence flow cytometry; vehicle wells 0%, positive control 100%. fluorescence response, % (test concentration not listed). actives 7.4% (n = 2,300);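 active means over 5% cells positive for green fluorescent reporter, or over 2% positive for both it and APC stain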;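 further: range taken on the double positive population between DMSO and positive control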
* = called active by the depositor; i = inactive; ? = inconclusive; nt = no result given; + = active, no number.

SMILES | Myeloid diff MLP | TLR9-MyD88 block | NOD2 RIPK2 PPI | TLR4 MyD88 comp | Myeloid diff CP1 | GFP autofluor
CSc1ccccc1C(=O)NC1CCCC1 | i | -0.6 | 0.9 | -3.7 | i | 0.0
Cc1cccc(C)c1NC(=O)C1(C)CSCC(=O)N1CCOc1ccccc1 (stereo not given) | i | nt | -8.0 | nt | i | 0.0
COc1ccc(-c2nc(N)ncc2Oc2ccccc2Br)c(O)c1 | + | 6.8 | 9.3 | -5.8 | i | 0.0
O=C(Nc1ccccc1)c1ccc2nc(-c3ccco3)c(-c3ccco3)nc2c1 | i | 7.1 | -0.4 | 2.2 | i | 0.0
CC(=O)Nc1ccc(-c2ccnc3c2CC(C)(C(=O)NCCC(F)(F)F)O3)cc1 (stereo not given) | i | nt | -2.8 | nt | nt | nt
CC(C)OC(=O)CSc1nnc(Cc2ccccc2)n1C | + | -4.6 | 1.1 | 0.4 | i | 0.0
OCC[C@H]1C[C@H](O)[C@@H](O)[C@@]2(OCCCc3ccccc32)O1 | + | 3.3 | -16.5 | nt | i | 0.5
CC(=O)NNC(=O)CCC(=O)Nc1ccccc1 | i | -2.7 | 1.9 | 2.1 | i | 86.0*
O=C(c1ccc(-c2ccc([N+](=O)[O-])cc2)o1)N1CCCC(C(F)(F)F)C1 (stereo not given) | i | -5.4 | 10.3 | nt | nt | nt
COc1ccc(NS(=O)(=O)c2ccc3oc(SC4CCOC4=O)nc3c2)cc1 (stereo not given) | i | -3.2 | 5.0 | 6.4 | i | 0.3
CCOc1ccccc1OCCn1ncc2ccc(OC)c(OC)c2c1=O | i | -1.8 | -9.3 | 2.8 | nt | nt
CCOC(=O)N1CCN(C(=O)C[C@@H]2C[C@@]3(C(=O)OC)CCCCC=C3N(Cc3cccc4ccccc34)C2=O)CC1 | i | nt | 5.9 | nt | nt | nt
COc1cc(/C=C2/SC(=S)N(CCC(=O)N3CCN(C)CC3)C2=O)cc(OC)c1OC | i | 7.9 | -1.9 | nt | nt | nt
COc1ccccc1Cc1c(C2CCCCC2)nc2cc(C)c(Br)c(C)n12 | i | nt | 3.6 | nt | nt | nt
CC1CC(C)CN(CCCNC(=O)C2CCC(=O)N2C2CCCC2)C1 (stereo not given) | i | -2.8 | 6.4 | -5.8 | i | 0.4
c1ccc2c(c1)oc1c(-c3cccc4nccn34)cccc12 | i | nt | -0.2 | nt | nt | nt
Cc1cc(C(=O)COC(=O)c2ccc(NC(=O)CC#N)cc2)c(C)n1CCc1ccc(F)cc1 | i | 7.1 | -0.4 | nt | i | 3.0
CCOc1ccc(CCN2C(=S)N([C@@H](Cc3ccc(O)cc3)CN3CCCC3CN3C(=S)NC[C@@H]3Cc3ccc(O)cc3)C[C@@H]2CC(C)C)cc1 (stereo not given in full) | i | -7.1 | 3.2 | nt | nt | nt
Cc1cccc(N(C(=O)CNC(=O)c2cccs2)C(C(=O)NC2CCCC2)c2cccnc2)c1 (stereo not given) | i | 7.6 | -5.3 | -7.4 | i | 0.4
O=C(NCc1ccccc1)C(c1ccccc1)n1c(C2CC2)nc2ccccc21 (stereo not given) | i | nt | 1.1 | nt | nt | nt
COC1OCC(O)C(NC(=O)N(C)N=O)C1O (stereo not given) | i | -5.7 | -15.6 | nt | nt | nt
CCc1nc2c(OCCOc3ccc(F)cc3)cccn2c1N(C)C(=O)c1ccc(OC)cc1 | i | nt | -4.7 | nt | nt | nt
CC(C)N(C(=O)CN(C#N)c1nc(N(C)C)nc(N(C)C)n1)c1ccccc1 | i | 3.1 | 2.7 | -1.7 | i | 0.0
COc1ccccc1/C=C1\SC(=S)N(CCC(=O)Nc2cc(C)on2)C1=O | i | -3.9 | -4.6 | nt | nt | nt
O=C(NCC(=O)N(c1cccnc1)C(C(=O)NC1CCCC1)c1cccs1)c1ccco1 (stereo not given) | i | 4.2 | -1.5 | -13.1 | i | 67.0*
SMILES | Myeloid diff MLP | TLR9-MyD88 block | NOD2 RIPK2 PPI | TLR4 MyD88 comp | Myeloid diff CP1 | GFP autofluor
CCCCCCC[C@@H](C/C=C/CCC(=O)N(C)C/C(=C/Cl)C/C(=C\C(=O)N1C[C@H](O)CC1=O)OC)OC | i | -16.7 | 1.4 | nt | i | 4.6
COCCN(C(=O)CSc1n[nH]c(-c2ccc(OC)cc2)n1)c1c(N)n(Cc2ccccc2)c(=O)[nH]c1=O | + | -3.0 | -2.6 | nt | i | 0.0
C=CCc1c(C)nc(-c2ccccc2)nc1Nc1ccccc1O | + | 5.8 | -0.5 | 10.3 | i | 63.2*
COc1ccc(Cl)cc1CC1(C)C(=O)Nc2ccc(-c3ccccc3OC)cc21 (stereo not given) | + | nt | -7.1 | nt | i | 0.0
COc1cc(S(=O)(=O)n2ccc(C)n2)c(OC)cc1Cl | + | 1.6 | -7.0 | -1.8 | i | 0.0
CC(=O)Nc1cc([N+](=O)[O-])ccc1OCc1ccccc1 | i | -12.4 | -14.2 | nt | nt | nt
C=CCn1c(Cc2cccs2)nnc1SCC(=O)NC1CC1 | i | 4.1 | -3.8 | nt | nt | nt
CCN1CCN(C(=O)c2ccc(CS(=O)(=O)Cc3ccccc3Cl)o2)CC1 | i | -8.0 | -4.7 | nt | nt | nt
O=C1NC[C@H](CCCCN2C[C@H](Cc3ccccc3)N(CCc3ccccc3)C(=O)C2=O)N(CCC2CCCCC2)C1=O | i | nt | 5.3 | nt | nt | nt
CC(C)N1C(=O)S/C(=C/c2ccc(Sc3nc4ccccc4[nH]3)o2)C1=O | i | -1.9 | -5.3 | -8.8 | i | 0.0
O=C(Nc1cnc2ccccc2c1)N1CCOCC1 | i | -2.0 | -11.0 | 2.8 | i | 0.0
Cc1nc(SCC(=O)Nc2ccccc2C(F)(F)F)c2c(=O)n(C)c(=O)n(C)c2n1 | + | 2.4 | -3.0 | -2.1 | i | 0.3
N/C(=N\OC(=O)Oc1ccccc1)c1ccc([N+](=O)[O-])cc1 | i | 5.3 | -13.3 | -1.8 | nt | nt
CCCCNC(=O)c1nc(C2CCN(S(=O)(=O)c3ccc(S(C)(=O)=O)cc3)CC2)oc1-c1ccccc1 | i | nt | -13.9 | nt | nt | nt
Cc1ccc2nc3c(cc2c1)CN(Cc1ccco1)C(=NCC1CCCO1)S3 (stereo not given) | i | -5.6 | 7.2 | -13.0 | i | 0.4
CCc1ccc(OCC(=O)NCc2ccco2)c(Br)c1 | i | -0.4 | -6.6 | -0.6 | i | 0.0
CCO[C@@H]1OC(C(=O)NCc2ccccc2)=C[C@H](c2csc3ccccc23)[C@H]1CCCO | i | 0.3 | 9.9 | -5.2 | i | 0.0
CCOc1ccc(C(=O)NCC(=O)OCc2c(F)cccc2Cl)cc1OCC | i | -10.5 | -3.3 | -3.8 | i | 0.0
COc1ccccc1CN(Cc1nc2ccccc2c(=O)[nH]1)C(=O)Nc1ccc(C)cc1 | i | 0.7 | -16.3 | 8.5 | + | 0.0
O=C(CCc1ccccc1)N/N=C/c1cc(Br)ccc1O | i | 1.1 | 1.1 | 10.9 | i | 0.3
C[N+](C)(C)CCC(=O)N1C/C(=C/c2ccccc2)C(=O)/C(=C\c2ccccc2)C1 | i | 3.3 | -8.2 | nt | nt | nt
O=S1(=O)CC(N2CC=CC2)CN1Cc1cn(Cc2cccc(C(F)(F)F)c2)nn1 (stereo not given) | i | nt | -12.2 | nt | nt | nt
O=C(C1CCC(=O)N(C2CC2)C1)N1CCC(Oc2cccc(F)c2)CC1 (stereo not given) | i | -1.7 | -4.5 | nt | nt | nt
COc1ccc2ccccc2c1CNC(=O)CC1C(=O)NCCN1CC(C)C (stereo not given) | + | -2.7 | 2.0 | -11.0 | i | 0.5
